ADAM17 inh = inhibitors of human ADAM17. recombinant ADAM17, EDANS/DABCYL FRET peptide cleavage. inhibition, % at 6.95 µM. 0.83% of 370,000 active. AID 720648;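 active = inhibition above the mean of compounds lying between control limits plus 3 SD, set per campaign, cut at about 8.5% in these data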;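 also: 0% = DMSO-only wells as the low control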
Ecoli rRNA inh = inhibits bacterial ribosomal RNA function over humanized ribosomes. GFP signal change (wild-type ribosome), % (test concentration not listed). E. coli WT GFP vs humanized-ribosome RFP mutants, fluorescence, 24 h; stronger effect = lower value; DMSO median 0, no signal -100. 1.6% of 350,000 active;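 active = significant combined selectivity score with lowered wild-type GFP, culture density cut under 30%, mutant RFP and density less affected; inactive = any of these conditions unmet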
ADAM10 inh = ADAM10 inhibition, QFRET primary screen. 0.62% of 370,000 active. AID 720582. inhibition, % at 7 µM. recombinant ADAM10, EDANS/DABCYL FRET peptide cleavage, 3 h;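 active = inhibition above a per-campaign cutoff equal to the mean of compounds falling between control-based bounds plus 3 SD, cut at about 20% in these data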;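 also: 0% = DMSO wells while the 100% control is not disclosed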
proKLK7 act = activators of human kallikrein-7 zymogen | P49862 | activation, % at 7 µM | AID 652039 | 0.9% of 370,000 active | purified proKLK7, EDANS-DABCYL substrate fluorescence; 100% is mature enzyme control, 0% vehicle;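 active = activation above the mean of all tested compounds plus 3 SD, computed per campaign excluding outliers beyond control limits, cut at about 13% in these data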
Target sequence (P49862 whole entry, looked up): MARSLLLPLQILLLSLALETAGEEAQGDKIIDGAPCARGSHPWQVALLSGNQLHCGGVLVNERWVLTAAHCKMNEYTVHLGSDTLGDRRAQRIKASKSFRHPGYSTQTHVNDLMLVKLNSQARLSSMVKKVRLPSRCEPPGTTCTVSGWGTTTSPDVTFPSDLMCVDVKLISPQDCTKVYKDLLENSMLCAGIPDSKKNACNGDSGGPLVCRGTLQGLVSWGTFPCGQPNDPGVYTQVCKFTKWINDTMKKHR
FGF22 binding = FGF22 (human) thermal shift binding; Q9HCT0; 1.5% of 340,000 active; recombinant FGF22 thermal shift, SYPRO orange fluorescence; percent of sucrose octasulfate shift, DMSO zero; activity (Tm shift, normalised), % at 9.99 µM;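 active = mean Tm shift, scaled 0 neutral to 100 positive control, at about 1.3% or above, every replicate too, limit read from the data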
Target sequence (Q9HCT0 whole entry, looked up): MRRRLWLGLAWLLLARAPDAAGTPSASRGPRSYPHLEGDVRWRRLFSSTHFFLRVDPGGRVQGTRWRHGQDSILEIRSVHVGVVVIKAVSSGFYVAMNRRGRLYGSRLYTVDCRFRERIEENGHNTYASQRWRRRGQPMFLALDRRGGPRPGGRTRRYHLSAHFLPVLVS
ADAM10 counter = counter-screen for ADAM17 exosite inhibitors: inhibitors of human ADAM10; shares compounds with ADAM17 inh; recombinant ADAM10, EDANS/DABCYL FRET peptide cleavage, 3 h; inhibition, % at 6.95 µM; 47% of 2,900 active; AID 743256;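 active = mean inhibition over the triplicate runs exceeds the activity threshold set in the earlier primary screen, cut at about 20% in these data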;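 also: 0% = DMSO wells and 100% = marimastat wells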
ADAM17 confirm = confirmation of inhibitors of human ADAM17 | shares compounds with ADAM17 inh | recombinant ADAM17, EDANS/DABCYL QFRET peptide cleavage | inhibition, % at 6.95 µM | 65% of 2,900 active;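 active = mean inhibition across replicates above the hit cutoff set in the primary screen, cut at about 8.5% in these data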;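 also: 0% = DMSO wells and 100% = marimastat wells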
* hit, by the source's call; nt = not tested or not shown. Hits are enriched below; roughly 3.8% of the tested compounds scored in any of these assays.

SMILES | ADAM17 inh | Ecoli rRNA inh | ADAM10 inh | proKLK7 act | FGF22 binding | ADAM10 counter | ADAM17 confirm
COc1ccc(NC(=O)Cn2nnc(C(=O)Nc3ccc(F)c(Cl)c3)c2N)cc1OC | 2 | 11 | -2 | 0 | 0 | nt | nt
COc1cc(C=C(c2nc3ccccc3s2)c2nc3ccccc3s2)ccc1O | 9.6* | 0 | 18 | 0 | 0 | 20* | 14*
COc1cccc(NC(=O)Cc2csc(NC(=O)Nc3ccccc3OC)n2)c1 | 10* | -26 | 3 | 1 | 0 | 35* | 18*
O=C(NCC[C@H]1CC[C@@H](NS(=O)(=O)c2cccc(F)c2)[C@H](CO)O1)Nc1cc(F)ccc1F | nt | -4 | nt | nt | 0 | nt | nt
CCCn1c(C)cc(C(=O)COC(=O)c2cc(S(=O)(=O)NCC(C)C)c(Cl)cc2Cl)c1C | 10* | nt | 15 | 1 | nt | 20* | 9.7*
Cc1ccc(S(=O)(=O)NN2C(=O)c3ccccc3NC2c2ccco2)cc1 (centres undefined) | -22 | 10 | -66 | 5 | 0 | nt | nt
CC(C)(C)OC(=O)NCCCC[C@H](NC(=O)c1nc[nH]c1C(=O)NC1CCN(C(=O)OC(C)(C)C)CC1)C(=O)OC(C)(C)C | 8.9* | 10 | 17 | 1 | -1 | -10 | 3
O=C(NNC(=O)c1csc(-c2ccccc2)n1)c1ccccc1 | 8.8* | -10 | 11 | 0 | 0 | -10 | -4
C[C@H](CO)N1C[C@H](C)[C@@H](CN(C)S(=O)(=O)c2ccc(Cl)cc2)Oc2ccc(NC(=O)Cc3cn(C)c4ccccc34)cc2C1=O | nt | -3 | nt | nt | 1 | nt | nt
COC(=O)[C@]12C[C@H](CC(=O)NCc3cccc(C(F)(F)F)c3)C(=O)N(CCc3ccc(OC)c(OC)c3)C1=C[C@H](C(C)(C)C)O[C@@H]2C | 7 | 4 | 12 | 0 | 0 | nt | nt
COC(=O)c1ccc(CSc2nc3c(c(=O)n2-c2ccc(C)cc2)SCC3)o1 | 12* | nt | 19 | 0 | 0 | 12 | 6
CCSc1ccc([C@@H]2[C@H]3C(=O)N(C)C(=O)[C@H]3[C@]3(C(=O)OC)CCCCN23)cc1OC | 11* | 3 | 3 | 0 | 0 | 26* | 13*
CCCN(CC(=O)Nc1ccccc1OC)C(=O)c1ccc2[nH]c3c(c2c1)CC(C)CC3 (centres undefined) | 13* | -5 | 8 | 3 | 0 | 29* | 16*
CC1Oc2ccccc2N(CC(=O)Nc2ccc3c(c2)OCCO3)C1=O (centres undefined) | 10.0* | nt | 10 | -1 | nt | -6 | -1
CN(C)S(=O)(=O)c1cc(NC(=O)COC(=O)Cc2cccc3ccccc23)ccc1Cl | 8.8* | -16 | 16 | 0 | 0 | 27* | 17*
O=C(CCc1c[nH]c2ccccc12)OCC(=O)c1ccccc1 | 0 | -13 | 2 | 0 | 0 | nt | nt
COC(=O)CC(=O)O[C@H]1C=C[C@@H](NC(=O)OC(C)(C)C)C1 | -3 | 6 | -4 | 1 | 0 | nt | nt
Cc1cc(CSc2ccc(Cl)cc2)ccc1N | 9.7* | -30 | 3 | 0 | 0 | 21* | 8
CCc1nnc(NS(=O)(=O)c2ccc(NC(=O)c3cccc(Br)c3)cc2)s1 | 9.6* | -44 | 2 | 0 | nt | 0 | 3
O=C(Nc1ccccc1)OCc1cnc(Cl)s1 | -4 | -12 | -6 | -1 | 0 | nt | nt
CCN(CC(=O)Nc1ccccc1OC)C(=O)c1ccc2[nH]c3c(c2c1)CC(C)CC3 (centres undefined) | -3 | 9 | -18 | 6 | 0 | nt | nt
CCOC(=O)C1=CCN(S(=O)(=O)c2ccccc2C)C1c1ccccc1 (centres undefined) | -1 | -13 | -11 | 0 | 0 | nt | nt
CCOc1ccc(N(CC(=O)NCc2ccccc2Cl)S(=O)(=O)c2c(C)noc2C)cc1 | 1 | -2 | -1 | 1 | 0 | nt | nt
Cc1[nH]c2ccc(C(=O)NCCCN(C)C3CCCCC3)cc2c1C | 8.7* | 9 | 0 | 1 | 0 | -49 | -10
COc1ccccc1Nc1nc(N)nc(CSC(=S)N2CC(C)CC(C)C2)n1 (centres undefined) | 12* | nt | 17 | 0 | nt | 30* | 16*
SMILES | ADAM17 inh | Ecoli rRNA inh | ADAM10 inh | proKLK7 act | FGF22 binding | ADAM10 counter | ADAM17 confirm
COc1cc(/C=N/NC(=O)c2cc(-c3ccccc3OC(C)C)nc3ccccc23)ccc1O | 11* | nt | 17 | -1 | nt | 17 | 15*
O=C(NCC[C@@H]1CC[C@H](NC(=O)C2CCCC2)[C@@H](CO)O1)c1ccc(F)cc1 | nt | -1 | nt | nt | 0 | nt | nt
CCOc1ccccc1C1c2[nH]c3ccccc3c2C[C@H]2C(=O)N(C3CCN(Cc4ccccc4)CC3)CC(=O)N12 (some centres undefined) | 9.7* | 2 | 19 | 1 | 0 | 27* | 14*
C[C@@H]1CN([C@@H](C)CO)C(=O)c2cccc(NC(=O)c3ccncc3)c2O[C@@H]1CN(C)S(=O)(=O)c1ccc(F)cc1 | nt | -5 | nt | nt | 0 | nt | nt
O=[N+]([O-])c1cc(Cl)c(O)c2ncccc12 | 10* | -54 | 15 | 0 | nt | 20 | 11*
C[C@@H]1CCCCO[C@H](CN(C)S(=O)(=O)c2ccc(Cl)cc2)[C@H](C)CN([C@H](C)CO)C(=O)c2cc(N(C)C)ccc2O1 | nt | -7 | nt | nt | -1 | nt | nt
Cc1c(C(=O)Nc2ccc(F)cc2)oc2ccc(S(=O)(=O)N3CCC4(CC3)OCCO4)cc12 | 3 | nt | 4 | 0 | nt | nt | nt
O=C1CC(Nc2ccc3ccccc3c2)C(=O)N1Cc1ccccc1 (centres undefined) | 10.0* | nt | 9 | 2 | nt | 12 | 11*
Cc1ccc(-c2cc(C(=O)Nc3ccc(S(=O)(=O)N4CC(C)OC(C)C4)cc3)[nH]n2)c(O)c1 (centres undefined) | 4 | -10 | 13 | 0 | 0 | nt | nt
O=C(Nc1nc(-c2ccccc2)cs1)C1COc2ccccc2O1 (centres undefined) | 14* | nt | 12 | 0 | nt | 44* | 14*
C[C@@H]1CCCCO[C@@H](CN(C)CC2CCCCC2)[C@@H](C)CN([C@H](C)CO)C(=O)c2cc(NC(=O)Nc3ccc(F)cc3)ccc2O1 | nt | 5 | nt | nt | -1 | nt | nt
Cc1cc(C)c(OCC(=O)NCC2COc3ccccc3O2)c(C)c1 (centres undefined) | 15* | -34 | 11 | -1 | 0 | 9 | 5
CO[C@@H]1CN(C)C(=O)c2ccc(NS(=O)(=O)c3ccccc3)cc2OC[C@H](C)N(Cc2cccnc2)C[C@@H]1C | nt | -1 | nt | nt | 0 | nt | nt
Cc1cccc(C2(c3cccc(C)c3)OC(=O)c3ccccc32)c1 | 9.6* | nt | 17 | 1 | nt | 10 | 15*
O=C(c1ccccc1)c1ccc(OCC(O)CNCc2ccc(F)cc2)cc1 (centres undefined) | 10* | 2 | 4 | 1 | 0 | 3 | 3
C[C@@H]1CCCCO[C@H](CN(C)S(=O)(=O)c2cccs2)[C@@H](C)CN([C@H](C)CO)C(=O)c2cc(NS(C)(=O)=O)ccc2O1 | nt | -1 | nt | nt | 1 | nt | nt

High-throughput results (PubChem)
